An excerpt weighted towards active compounds, which were near 19% of everything screened.
IL1B secr inh – inflammasome signaling inhibition, IL-1 beta readout; THP-1 LPS/ATP IL-1B secretion, AlphaLISA, 16 h; hits give low values; activity change, % at 57.5 µM; actives 4.7% (n = 360,000); in the data active = activity change below about -50%; inconclusive = mostly about -30% to -49%
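Secreted IL-1B measured by AlphaLISA bead assay after 16 h compound exposure of THP-1 cells; compounds (final up to 57.5 uM) added 1 h before LPS (250 ng/mL) and ATP (1.25 mM) stimulation; lower signal means less secretion.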
DT40 TDP1 no CPT – qHTS for Inhibitors of human tyrosyl-DNA phosphodiesterase 1 (TDP1): qHTS in cells in absence of CPT; DT40 Tdp1-/- hTDP1 cells, no CPT, ATP luminescence, 48 h; Potency, µM (top dose mostly 46.2 µM), for inactives: at the top dose activity change, negative = growth inhibition, most hits filed as inhibitors; actives 15% (n = 420,000); AID 686978, 2013; also: potency is read from the fitted curve at half-maximal effect; nearly all actives have a fitted effect of over 55% in size
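Chicken DT40 Tdp1-/- cells complemented with human TDP1, screened without camptothecin (DMSO vehicle only), 400 cells/well. Compounds pin-transferred, cells incubated at 37 °C for at least 48 hr. Growth read as ATP-dependent luminescence (CellTiter-Glo, 30 min at RT).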
ELG1 repair inh – ELG1-dependent DNA repair inhibition; actives 2.3% (n = 330,000); Potency, µM (titrated, usually from 46.1 µM), for inactives: at the highest dose activity change, negative = inhibition, hits mostly inhibitors; AID 504467; HEK293T ELG1-luciferase reporter, luminescence, 16 h; DNA damage induced by 5-fluorouridine; also: potency is read from the fitted curve at half-maximal effect; nearly all actives have a fitted effect of over 55% in size
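Quantitative HTS, concentration-response format. 2,000 cells/well co-treated with 5-fluorouridine and compound, 16 hr in 5% CO2 at 37 °C; ONE-Glo luminescence read after 30 min.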
TDP1 block – TDP1 (human) enzyme inhibition. Q9NUW8. actives 0.28% (n = 350,000). Potency, µM (doses to about 130 µM), inactives show top-dose activity change, negative = inhibition, usual class: inhibitors. recombinant TDP1, AlphaScreen DNA substrate cleavage; also: potency is read from the fitted curve at half-maximal effect; nearly all actives have a fitted effect of over 40% in size
Target sequence (Q9NUW8 whole entry, looked up): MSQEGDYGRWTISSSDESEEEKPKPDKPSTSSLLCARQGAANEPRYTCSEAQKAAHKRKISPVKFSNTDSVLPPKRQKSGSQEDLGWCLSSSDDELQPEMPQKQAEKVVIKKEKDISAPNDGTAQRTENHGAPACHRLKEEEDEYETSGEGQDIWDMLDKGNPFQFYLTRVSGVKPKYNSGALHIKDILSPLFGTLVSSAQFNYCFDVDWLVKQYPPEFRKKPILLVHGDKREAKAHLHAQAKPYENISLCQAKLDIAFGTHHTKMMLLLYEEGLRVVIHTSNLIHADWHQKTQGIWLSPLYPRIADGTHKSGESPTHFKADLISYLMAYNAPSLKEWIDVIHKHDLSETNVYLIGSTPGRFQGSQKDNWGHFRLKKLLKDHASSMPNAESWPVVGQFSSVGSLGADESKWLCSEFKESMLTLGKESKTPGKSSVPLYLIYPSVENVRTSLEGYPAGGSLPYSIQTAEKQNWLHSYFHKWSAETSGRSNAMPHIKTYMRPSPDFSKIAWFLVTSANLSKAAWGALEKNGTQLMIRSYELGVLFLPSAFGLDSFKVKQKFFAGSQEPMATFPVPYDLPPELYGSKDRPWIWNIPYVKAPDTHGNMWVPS
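Steps: enzyme plus compound, 15 min RT; add biotin/phosphotyrosine-FITC oligonucleotide (15 nM final), react 5 min; add donor/acceptor beads (10 ug/ml final), 10 min; read AlphaScreen. Tdp1 at 1 nM final.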
TDP1 cell CPT – DT40-hTDP1 cell growth loss with CPT; Potency, µM (titrated, usually from 46.2 µM), for inactives: at the highest dose activity change, negative = growth inhibition, actives largely listed as inhibitors; chicken DT40 Tdp1-/-;hTDP1 cells + 20 nM CPT, ATP luminescence, 48 h; actives 12% (n = 420,000); also: potency is read from the fitted curve at half-maximal effect; nearly all actives have a fitted effect of over 55% in size
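Chicken DT40 Tdp1-/- cells complemented with human TDP1, 400 cells/well, exposed to compounds plus 20 nM camptothecin for at least 48 h at 37 C; viability read as ATP content by CellTiter-Glo luminescence.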
Giardia kill – kills Giardia lamblia. Giardia lamblia trophozoite viability. activity change, % at 7.66 µM, hits read low. actives 0.15% (n = 340,000); in the data active = activity change below about -80%; inconclusive = between about -30% and that limit;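 also: parasites exposed to compound for two days anaerobically before the ATP read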
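ATP-content bioluminescence gauges trophozoite survival. Cells (100/well) receive compound and incubate anaerobically for 48 hrs at 37 deg C; detection reagent follows for 15-30 min at room temperature.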
* hit, by the source's call; ? = inconclusive; . = no result given; [ ] = another dose, or the depositor's remark. Unless noted, calls follow the shape of the dose curve; as a rule, active = well fitted curve in the direction sought with a large enough effect; inconclusive = small, poorly fitted or top-dose-only effect, or another doubt; inactive = no such curve, though single readings can be large; an effect the other way counts as inactive or inconclusive. % is scaled to controls: 0 for no effect and ±100 for the full control effect.

SMILES | IL1B secr inh | DT40 TDP1 no CPT | ELG1 repair inh | TDP1 block | TDP1 cell CPT | Giardia kill
CC(C)c1onc(C(=O)N2CCCCC2C)c1[N+](=O)[O-] (centres undefined) | 5.2 | -11.0% | -1.7% | 4.7% | -0.5% | -11.0
O=C(CSc1nc2nc(-c3cccs3)cc(C(F)(F)F)c2c(=O)[nH]1)C(F)(F)F | 6.6 | ? | ? | . | 13µM* | 2.7
COc1ccc(CN(C)C(=O)COC(=O)c2c(C)nn(-c3ccc(F)cc3)c2Cl)cc1 | -14.4 | ? | 13µM* | -2.7% | ? | 2.8
CC(C)NC(=O)N1[C@H](c2cccs2)[C@@H](C)C(=O)[C@@H](C)[C@@H]1c1cccs1 | . | ? | . | 5.7% | 14.6µM* | .
CCc1cn([C@H]2C[C@H](O)[C@@H](CO)O2)c(=O)[nH]c1=O | 12.0 | ? | -15.1% | 1.2% | ? | 5.6
Cc1ccc(S(=O)(=O)N2C[C@@H]3CCCC[C@@H]3[C@@H](C)[C@H]2c2cn(Cc3ccccc3)c3ccccc23)cc1 | 5.1 | 7.31µM* | ? | 0.7%[56.1 µM] | 6.51µM* | 31.8
Cc1nc2ncccn2c1-c1csc(Nc2ccccc2)n1 | -1.5 | 18.4µM* | ? | 5.3% | 16.4µM* | 11.2
COC(=O)CC1C(C)(C)C(OC(C)=O)C2[C@H](OC(C)=O)[C@]34O[C@]2(O)[C@]1(C)C3CC[C@]1(C)C4=CC(=O)OC1c1ccoc1 (some centres undefined) | . | 16.4µM* | . | 10.1% | ? | .
COc1cc(OC)cc(-c2nnc3n2N=C(c2ccccc2OC)CS3)c1 | . | . | . | 16.8% | . | .
Cc1cccc(OC(C)C(=O)Nc2nc(-c3ccncc3)cs2)c1 (centres undefined) | 61.5 | 23.1µM* | -8.8% | 2.1% | ? | 15.6
CC(C)(C)c1ccc(NS(=O)(=O)c2ccc(N)cc2)cc1 | -29.3 | ? | 0.0% | 2.5% | 2.5% | -13.1
Cc1ccc(CNc2cnn(C34CC5CC(CC(C5)C3)C4)c(=O)c2Cl)cc1 | -16.8 | ? | -3.8% | -5.7% | ? | -4.4
COc1ccc(-c2nc3c(c(=O)[nH]c(=O)n3Cc3ccccc3)n2C)cc1 | -0.7 | -6.6% | 4.0% | 6.1% | -4.0% | -8.6
CC(=O)Nc1ccc(NC(=O)COC(=O)c2c(C)nn(-c3ccccc3)c2C)cc1 | -2.2 | ? | -25.3% | 0.0% | ? | 1.8
CCC(CC)CC1CN2CCc3cc(OC)c(OC)cc3C2CC1(O)CC (centres undefined) | -7.0 | 8.2µM* | . | . | 8.2µM* | .
COC(=O)c1cc(S(=O)(=O)N2CCN(c3ccccc3)CC2)c[nH]1 | -14.1 | ? | -3.5% | . | -28.0% | -18.7
CN(C)CCCNC(=O)C[C@H]1C[C@H](C(=O)N2CCOCC2)[C@@]2(CCC3CCCC3)c3[nH]c4cc(CCC(=O)N(C)C)ccc4c3CCN2C1=O | 3.5 | -1.3% | 18.9% | 1.8%[56.1 µM] | 1.0% | 6.4
COc1ccc(/C=C/CN2CCN(Cc3ccc(F)cc3)C(CCO)C2)cc1 (centres undefined) | -54.6* | 29.1µM* | -0.2% | 0.0% | ? | 6.1
CN1CCN(c2ncc3nc(CCc4ccccc4)c(=O)n(Cc4ccc(F)cc4)c3n2)CC1 | . | 14.6µM* | . | . | ? | .
Cc1cc(NC(=O)CSc2nnc(C)n2-c2ccccc2C)no1 | 4.4 | 0.9% | 0.2% | 1.2% | -6.8% | -23.4
Cc1cc(C)c(OCC(=O)N(Cc2ccc(N(C)C)cc2)Cc2ccco2)c(C)c1 | . | 7.31µM* | . | 13.5% | 11.6µM* | .
COCCN1CN(S(=O)(=O)c2ccccc2)c2nc3ccccc3nc21 | -6.2 | -26.5% | 23.3% | -12.0% | -15.8% | 10.0
COc1ccc(-c2ccc(C)cc2)cc1C1C2C=CCC(C)C2C(=O)N1Cc1ccccc1 (centres undefined) | . | . | . | -3.8% | . | -12.5
CN(C)S(=O)(=O)c1ccc(C(=O)Nc2nc(-c3ccccc3)c(C(=O)c3ccccc3)s2)cc1 | 18.1 | ? | 1.1% | 3.0% | ? | -8.0
Cc1ccc(C)c(CN2C(=O)c3ccccc3S(=O)(=O)c3ccc(C(=O)N4CCN(C)CC4)cc32)c1 | 0.2 | -29.5% | 4.6% | 6.1% | -0.1% | 11.1
SMILES | IL1B secr inh | DT40 TDP1 no CPT | ELG1 repair inh | TDP1 block | TDP1 cell CPT | Giardia kill
CC1CCCCN1S(=O)(=O)c1ccc(C(=O)Nc2sc3c(c2C(N)=O)CC(C)(C)NC3(C)C)cc1 (centres undefined) | . | ? | . | 0.0% | 25.9µM* | .
N#Cc1ccccc1CN1C(=O)S/C(=C/c2cccn2-c2ccc(C(=O)O)cc2)C1=O | 5.0 | -21.1% | 2.3% | 14.1µM* | -9.8% | 6.3
Cc1cc2nc(C(C)(C)C)c(CC3CCCCC3)n2c(C)c1Br | 59.7 | ? | . | . | ? | .
CN1CCN(S(=O)(=O)c2cccc(C(=O)Nc3cc(Cl)ccc3N3CCOCC3)c2)CC1 | -19.5 | -29.2% | 1.4% | 3.9% | -10.8% | -3.9
CC(C)COC(=O)COc1cc(Cl)c(Cl)cc1Cl | . | . | 29.6% | 50.1µM* | . | .
Cc1ccc(NC(=O)C2CCCN(S(=O)(=O)c3cccc4nsnc34)C2)cc1C (centres undefined) | . | 18.4µM* | . | 7.0% | ? | .
COc1ccc(-n2c(CCNC(=O)c3ccccc3C(F)(F)F)nnc2SC)cc1 | . | -11.4% | . | . | 10.6%[9.04 µM] | .
Cc1cc(C)c(NC(=O)C(C)n2nc(C)c3sc4ccccc4c3c2=O)c(C)c1 (centres undefined) | . | -4.7% | . | -5.7% | 3.3% | .
CC(=O)Nc1cccc(-c2ccnc3c2CC(C)(C(=O)NCCN(C)C)O3)c1 (centres undefined) | 30.4 | -3.1% | . | . | 0.7% | .
CCOc1ccc(Nc2nc(Cc3nnc(SCC(=O)NCc4ccco4)n3CC)cs2)cc1 | 18.9 | 13µM* | -17.0% | 7.0% | 13µM* | -21.9
COc1ccc(-n2c(=O)c(C)nc3cnc(Nc4cccc(OC)c4)nc32)cc1 | . | 18.4µM* | . | . | 23.1µM* | .
CCc1ccccc1NC(=O)C1CCCN(C(=O)c2cnn(-c3ccccc3)c2-n2cccc2)C1 (centres undefined) | . | ? | . | 7.6% | ? | .
CS(=O)(=O)Nc1c(O)ccc2c1CCCC2C1=NCCN1 (centres undefined) | . | 10.6% | . | 9.8% | -4.5% | .
CCc1nc2c(OCc3ccc(C(F)(F)F)cc3)cccn2c1N(C)C(=O)c1ccc(OC)cc1 | -80.6* | 13µM* | . | . | 10.3µM* | .
Cc1nn(C)c(C)c1S(=O)(=O)N(CC(=O)NCCCOC(C)C)c1ccc(C(C)C)cc1 | -6.1 | ? | 1.3% | 5.2% | -16.7% | -8.3
c1ccc(CCc2nn3c(Cn4nnc5ccccc54)nnc3s2)cc1 | ? | ? | 9.0% | 3.1% | ? | -6.4
N/C(=N\O)c1ccc(N2CCN(c3ncccc3C(F)(F)F)CC2)nc1 | 21.6 | 18.4µM* | ? | -1.3% | ? | -3.1
COc1cc(-c2nc3cnccn3c2Nc2c(C)cccc2C)ccc1O | 23.0 | ? | 0.9% | -0.5% | ? | -13.6

Screens from PubChem.
